Results with a measured potency or affinity are listed apart. Calls of active or inactive are those of the source.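 The calls were made as follows: active = peak inhibition of the TRPC4 channel signal over 30% at some dose, with a fitted dose response curve; inactive = no inhibition or no dose response curve.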

In this assay the target is Short transient receptor potential channel 4 (Mus musculus) (UniProt Q9QUQ5). Nature of the assay: mouse TRPC4 block via Gq-coupled stimulation – cell-based, acetylcholine stimulus, HEK293 TRPC4, Fluo-4, SAR follow-up (AID 492996). Particulars: HEK293 TRPC4 cells, ACh-evoked Fluo-4 calcium flux; series mostly up to 20 µM. On the technique in general: A change in cytosolic calcium serves as a functional read-out for many receptors and channels.
Short transient receptor potential channel 4 (Mus musculus), sequence (Q9QUQ5 whole entry, looked up): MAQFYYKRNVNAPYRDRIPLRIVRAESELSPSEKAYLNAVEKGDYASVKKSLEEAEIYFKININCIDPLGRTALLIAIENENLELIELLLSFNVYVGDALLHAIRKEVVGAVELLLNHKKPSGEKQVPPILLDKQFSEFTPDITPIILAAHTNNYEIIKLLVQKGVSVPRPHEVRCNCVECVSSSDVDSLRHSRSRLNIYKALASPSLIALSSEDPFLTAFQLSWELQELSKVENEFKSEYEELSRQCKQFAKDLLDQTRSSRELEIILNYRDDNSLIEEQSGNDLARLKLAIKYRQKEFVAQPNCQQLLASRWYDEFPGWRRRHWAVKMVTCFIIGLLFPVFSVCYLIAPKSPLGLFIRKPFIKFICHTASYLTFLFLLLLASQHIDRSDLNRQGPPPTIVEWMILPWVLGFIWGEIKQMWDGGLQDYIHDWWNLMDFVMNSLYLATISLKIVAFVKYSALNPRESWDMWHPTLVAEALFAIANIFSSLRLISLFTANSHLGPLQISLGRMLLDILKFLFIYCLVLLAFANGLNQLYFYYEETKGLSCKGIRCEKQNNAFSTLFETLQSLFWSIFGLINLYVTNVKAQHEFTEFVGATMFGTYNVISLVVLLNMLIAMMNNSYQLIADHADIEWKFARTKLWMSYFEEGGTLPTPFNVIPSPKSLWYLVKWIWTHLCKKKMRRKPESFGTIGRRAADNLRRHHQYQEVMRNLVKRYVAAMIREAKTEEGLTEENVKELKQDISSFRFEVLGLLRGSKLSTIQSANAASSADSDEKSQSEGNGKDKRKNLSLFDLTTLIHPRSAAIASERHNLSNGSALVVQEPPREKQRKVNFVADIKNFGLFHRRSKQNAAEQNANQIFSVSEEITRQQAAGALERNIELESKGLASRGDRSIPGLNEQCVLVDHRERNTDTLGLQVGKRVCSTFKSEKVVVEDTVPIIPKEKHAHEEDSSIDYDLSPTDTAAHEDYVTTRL
Take `Cc1ccnc(N2CCCCCC2)c1`: the outcome was inactive.

For the compound `Cc1cc(N2CCN(c3ncccn3)CC2)nc2ccccc12`, the result was inactive.

In the case of `Cc1ccc2nc(N3CCCCCC3)cc(C)c2c1`, the result was inactive.

Regarding `Cc1cc(N2CCN(c3ccccc3C#N)CC2)nc2ccccc12`, the outcome was inactive.

`COc1ccc(N2CCN(c3cc(C)c4ccccc4n3)CC2)cc1`: the result was inactive.

For `COc1ccccc1N1CCN(c2cc(C)c3ccccc3n2)CC1`, the result was inactive.

As to `Cc1cc(N2CCCC(O)C2)nc2ccccc12` (stereo unspecified), the result was inactive.

Consider `Cc1cc(N2CCCCCC2)nc2ccc(F)cc12`, for which the result was inactive.

In the case of `Cc1cc(N2CCC(N3CCOCC3)CC2)nc2ccccc12`, the outcome was inactive.

Regarding `Cc1cc(N2CCOc3ccccc32)nc2ccccc12`, the outcome was inactive.

As to `Cc1cc(N2CCCCCC2)nc2c(C)cccc12`, the result was inactive.

As for `Cc1ccnc(N2CCCCCC2)n1`, the outcome was inactive.

For the compound `Cc1cc(N(C)CCN(C)C)nc2ccccc12`, the outcome was inactive.

As for `CCc1ccc2nc(N3CCCCCC3)cc(C)c2c1`, the result was inactive.

For `Cc1cc(N2CCN(CC3CCCO3)CC2)nc2ccccc12` (stereo unspecified), the result was inactive.

For `Cc1cc(N2CC(C)CC(C)C2)nc2ccccc12` (stereo unspecified), the outcome was inactive.

Take `FC(F)(F)c1cc(N2CCCCCC2)nc2ccccc12`: the result was inactive.

Take `Cc1cc(N2CCOCC2)nc2ccccc12`: the result was inactive.

Regarding `COCCN(C)c1cc(C)c2ccccc2n1`, the result was inactive.

As for `CCN(CC)c1cc(C)c2ccccc2n1`, the result was inactive.

As to `c1ccc(-c2cc(N3CCCCCC3)nc3ccccc23)cc1`, the outcome was inactive.

Source of the values: PubChem BioAssay AID492996 (Johns Hopkins Ion Channel Center, 2010).
